Source: PubChem BioAssay AID2156 (Johns Hopkins Ion Channel Center, 2009)
About 3,400 (1.1%) of roughly 310,000 compounds were called active. This is one part of a sample in which actives are shown more often than they occur.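 Rule for the calls: active = fluorescence ratio B-score at most minus 3 library SDs, with starting brightness B-score within 2 library SDs (cut at about -5.5 in these data); inactive = the rest, inconclusive results apart.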

target: Potassium voltage-gated channel subfamily KQT member 2 (Rattus norvegicus) (UniProt O88943); assay: KCNQ2 channel blockers in CHO-K1 cells – cell-based, FluxOR thallium flux, B-score, primary screen (AID 2156); conditions: 20 min, at 10 µM; active compounds read low
Sequence (O88943 whole entry, looked up): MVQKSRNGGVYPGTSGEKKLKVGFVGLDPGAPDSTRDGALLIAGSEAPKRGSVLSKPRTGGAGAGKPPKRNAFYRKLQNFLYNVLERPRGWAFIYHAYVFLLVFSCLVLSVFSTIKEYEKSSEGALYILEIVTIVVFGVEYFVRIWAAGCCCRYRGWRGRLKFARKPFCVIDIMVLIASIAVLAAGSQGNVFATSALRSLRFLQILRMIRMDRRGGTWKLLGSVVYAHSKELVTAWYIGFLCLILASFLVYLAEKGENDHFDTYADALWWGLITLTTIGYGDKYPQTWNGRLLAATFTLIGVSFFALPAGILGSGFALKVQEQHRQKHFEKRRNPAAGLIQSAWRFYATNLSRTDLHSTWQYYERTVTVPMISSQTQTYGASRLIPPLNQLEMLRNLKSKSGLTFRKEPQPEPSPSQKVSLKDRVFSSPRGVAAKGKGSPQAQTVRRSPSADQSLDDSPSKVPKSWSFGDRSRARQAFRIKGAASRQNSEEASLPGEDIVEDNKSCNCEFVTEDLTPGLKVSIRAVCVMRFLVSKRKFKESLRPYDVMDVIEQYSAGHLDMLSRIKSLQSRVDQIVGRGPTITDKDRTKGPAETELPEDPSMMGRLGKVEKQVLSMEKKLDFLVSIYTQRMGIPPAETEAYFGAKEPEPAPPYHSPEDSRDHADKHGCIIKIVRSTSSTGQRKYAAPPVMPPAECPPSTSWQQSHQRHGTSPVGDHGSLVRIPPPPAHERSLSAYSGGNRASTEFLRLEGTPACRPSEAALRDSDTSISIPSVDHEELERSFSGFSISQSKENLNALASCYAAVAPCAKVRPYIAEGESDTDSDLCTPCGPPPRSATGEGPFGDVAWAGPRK

SMILES	B-score
O=C(NC(c1ccc(Cl)cc1)P(=O)(Oc1ccccc1)Oc1ccccc1)OCc1ccccc1 (stereo not given)	-9.52 (active)
C/C(=N/O)c1ccc2ccc3ccccc3c2c1	-0.17 (inactive)
CCOC(=O)c1c(-c2ccccc2)oc2ccc(OC(=O)N(C)C)cc12	-4.87 (inactive)
CCCCCn1c(=O)c(C(=O)NCc2ccccc2)c(O)c2ccccc21	-3.71 (inactive)
O=C1CC(=O)N(Cc2ccccc2)C(=O)N1CCCCCCN1C(=O)CC(=O)N(Cc2ccccc2)C1=O	inactive
CC(c1ccccc1)(c1ccccc1)c1ccncc1	-6.57 (active)
Cc1nn(-c2ccccc2)c(C)c1NC(=O)COC(=O)Cc1ccccc1	inactive
COc1ccccc1OC(=O)c1ccc(C)c(S(=O)(=O)N2CCOCC2)c1	inactive
COc1ccc(C2N3CC(C)(C)CN23)cc1 (stereo not given)	inactive
COc1ccc(CN2CCN(c3ccccc3F)CC2)c(OC)c1	-0.09 (inactive)
O=C(c1cc2nc(-c3ccccc3)cc(-c3ccccc3)n2n1)N1CCC2(CC1)OCCO2	-2.41 (inactive)
COc1ccc2c(c1)[C@]13CCCCC1C(C2)N(C)CC3 (stereo not given in full)	inactive
Cc1nc2ccccn2c1P(=S)(N1CCCCC1)N1CCCCC1	-5.55 (active)
O=c1[nH]c(O)c(C=Nc2cc(F)cc(F)c2)c(=O)[nH]1	inactive
O=C(CCN1CCCCC1)NCC(=O)Nc1ccc(Br)cc1C(=O)c1ccccc1	-0.1 (inactive)
O=C(O)C1CSC(c2cccnc2)N1 (stereo not given)	-1.95 (inactive)
COc1ccccc1C1=NCc2nnc(CSC)n2-c2ccc(Cl)cc21	inactive
Cc1ccc(Cn2c(C)c3cnn(CC(=O)N4CCC5(CC4)OCCO5)c(=O)c3c2C)cc1	inactive
COc1ccccc1CN1CCN(C(=O)Cc2ccccc2)CC1	-0.38 (inactive)
CC(C)(C)c1ccc(CN2C(=O)CN=C(c3ccccc3)c3ccccc32)cc1	-6.95 (active)
C=CC12CN(C)[C@@H]3C4CO[C@H](C[C@H]41)[C@]1(C(=O)Nc4ccccc41)[C@@H]32 (stereo not given in full)	inactive
O=C(c1ccccc1[N+](=O)[O-])N1CCC2(CC1)OCCO2	inactive
CC[C@H]1CC2CN3CCc4c([nH]c5ccccc45)C(C(=O)OC)(C2)C13 (stereo not given in full)	-0.03 (inactive)
CN(C)CC1Oc2ccccc2OC1(O)c1ccccc1 (stereo not given)	-8.59 (active)
CCCCCCCCCCCCn1ccc(=N)cc1	-3.45 (inactive)
